# TDP1 block: qHTS Assay for Inhibitors of Tyrosyl-DNA Phosphodiesterase (TDP1) | recombinant TDP1, AlphaScreen DNA substrate cleavage | Potency, µM (doses to about 130 µM), without a hit: at the top dose activity change, negative = inhibition, usual class: inhibitors | 0.28% of 350,000 active | AID 485290, 2010; further: nearly all actives have a fitted effect of over 40% in size
# Target sequence (Q9NUW8 whole entry, looked up): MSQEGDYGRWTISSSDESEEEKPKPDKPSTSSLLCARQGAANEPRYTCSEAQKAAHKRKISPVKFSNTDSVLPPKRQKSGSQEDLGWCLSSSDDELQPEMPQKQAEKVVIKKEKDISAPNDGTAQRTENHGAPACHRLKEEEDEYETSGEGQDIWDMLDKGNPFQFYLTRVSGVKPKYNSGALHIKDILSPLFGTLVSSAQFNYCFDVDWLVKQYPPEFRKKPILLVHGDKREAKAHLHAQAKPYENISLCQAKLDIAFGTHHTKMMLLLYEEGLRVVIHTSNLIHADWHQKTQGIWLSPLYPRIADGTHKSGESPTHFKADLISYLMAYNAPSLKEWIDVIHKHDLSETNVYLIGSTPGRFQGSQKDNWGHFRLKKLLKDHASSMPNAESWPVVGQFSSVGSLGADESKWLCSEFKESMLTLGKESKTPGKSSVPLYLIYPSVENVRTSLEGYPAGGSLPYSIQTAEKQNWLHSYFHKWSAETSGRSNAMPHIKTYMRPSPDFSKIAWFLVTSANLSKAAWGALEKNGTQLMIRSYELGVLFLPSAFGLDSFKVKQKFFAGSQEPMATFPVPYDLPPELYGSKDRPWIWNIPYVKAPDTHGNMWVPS
#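 Tdp1 1 nM final; 15 min RT w/ cpd; substrate 15 nM, 5 min; beads 10 ug/ml, 10 min; AlphaScreen read. Neg ctrl: no enzyme.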
# Gal4-VP16 FLuc: VP16 counterscreen qHTS for inhibitors of ROR gamma transcriptional activity. Drosophila S2 Gal4-VP16 UAS-luciferase, luminescence, 20 h. Potency, µM (highest dose often 53.6 µM), inactives show at the highest dose activity, negative = inhibition, usual class: inhibitors. 3.5% of 310,000 active. AID 2546, 2010;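 further: Gal4-VP16 expression switched on by copper sulfate through the metallothionein promoter; nearly all actives have a fitted effect of over 50% in size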
# DT40 TDP1 no CPT: qHTS for Inhibitors of human tyrosyl-DNA phosphodiesterase 1 (TDP1): qHTS in cells in absence of CPT; DT40 Tdp1-/- hTDP1 cells, no CPT, ATP luminescence, 48 h; Potency, µM (doses to about 46.2 µM), inactives show at the top dose activity change, negative = growth inhibition, hits mostly inhibitors; 15% of 420,000 active; further: nearly all actives have a fitted effect of over 55% in size
#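 Cells were dispensed at 400 per well, compounds added by pin tool, plates incubated ≥48 hr at 37 °C, then CellTiter-Glo added for 30 min at room temperature before luminescence reading. Line: DT40 Tdp1-/- complemented with hTDP1; camptothecin omitted.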
# RORgamma inh: qHTS for inhibitors of ROR gamma transcriptional activity; 5.4% of 310,000 active; Potency, µM (doses to about 53.6 µM), inactives show top-dose activity change, negative = inhibition, actives largely listed as inhibitors; Drosophila S2 Gal4-RORgamma UAS-luciferase reporter, 20 h; Nuclear receptor ROR-gamma (Mus musculus), P51450; AID 2551, 2010; further: nearly all actives have a fitted effect of over 60% in size
#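 Luminescence from a UAS-regulated Photinus luciferase reporter in stably transfected Drosophila Schneider cells is measured; decreased signal marks ROR gamma inhibition. Fusion expression is induced by 700 uM copper sulfate for 20 hr.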
# DT40 TDP1 CPT: qHTS for Inhibitors of human tyrosyl-DNA phosphodiesterase 1 (TDP1): qHTS in cells in presence of CPT | Potency, µM (titrated, usually from 46.2 µM), inactives show at the highest dose activity change, negative = growth inhibition, usual class: inhibitors | chicken DT40 Tdp1-/-;hTDP1 cells + 20 nM CPT, ATP luminescence, 48 h | 12% of 420,000 active | AID 686979, 2013; further: nearly all actives have a fitted effect of over 55% in size
#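 Chicken DT40 Tdp1-/- cells complemented with human TDP1, 400 cells/well, exposed to compounds plus 20 nM camptothecin for at least 48 h at 37 C; viability read as ATP content by CellTiter-Glo luminescence.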
# Numbers without * were called inactive; ? = inconclusive; nt = no result given; ! = repeats disagree; [ ] = another dose, or the depositor's remark. Only some compounds are listed: those with a hit (about 19% of all), similar ones and a draw of the others. The call rests on the fitted dose curve; in most records, active means well fitted curve in the direction sought with a large enough effect; inconclusive means small, poorly fitted or top-dose-only effect, or another doubt; inactive means no such curve, though single readings can be large; an effect the other way counts as inactive or inconclusive. On the % scale 0 is the no-effect control and ±100 the full control effect; potency means the concentration at half of the fitted maximal effect.
SMILES,TDP1 block,Gal4-VP16 FLuc,DT40 TDP1 no CPT,RORgamma inh,DT40 TDP1 CPT
CSc1cc(-c2ccccc2)n(Cc2c(Cl)cccc2Cl)c(=O)c1C#N,7%,-4%,3.3µM*,1%,4.6µM*
c1ccc2c(CCNCc3ccc4c(c3)OCO4)c[nH]c2c1,-2%[56.1 µM],?,?,-29%,?
CCC1C(c2cc(OC)c(OC)c(OC)c2)c2cc3c(cc2OC1N1CCCC1)OCO3 (centres undefined),nt,nt,4.1µM*,nt,5.2µM*
CCCN1CCc2cccc3c2C1Cc1ccc(O)c(O)c1-3 (centres undefined),5%,nt,-89%,nt,3.7µM*
O=C(Nc1ccc2c(c1)OCCO2)c1cccn(Cc2ccccc2)c1=O,5%,nt,?,nt,?
Cc1ccc(NC(=O)c2ncn(CCCNCCN3CCOCC3)n2)cc1C,nt,nt,-12%,nt,-13%
Cn1nc(C(C)(C)C)cc1C(=O)N1CCCCC1c1cc(C(=O)Nc2ccc(F)c(Cl)c2)no1 (centres undefined),nt,nt,?,nt,21µM*
COc1ccc(OC)c(CN2CCN(C(=O)COc3cccc(C)c3)CC2)c1,-5%,7%,?,43%,26µM*
O=C(Cc1ccccc1)Oc1ccc(N2C(=O)C3CCCCC3C2=O)cc1 (centres undefined),3%,4%,5%,?,8%
C=COCCn1c(C)c(C(C)=O)c2cc(O)ccc21,1%,4%,?,-11%,?
COC(=O)C1=C(c2c(C)noc2C)C[C@@H]2CC[C@H]1N2C(=O)N1CCOCC1,1%,nt,3%,nt,-10%
O=[N+]([O-])c1cccc(C2N3CCCN23)c1 (centres undefined),-8%,12%,0%,2%,-6%
O=C(NCc1ccccc1)Oc1cccc(Cl)c1,-3%,15%,16µM*,?,?
COC(=O)C(Cl)C(=O)OC,nt,nt,1%,nt,0%
CC(=O)N1N=C(c2c(O)n(C)c(=O)n(C)c2=O)CC1c1ccccc1 (centres undefined),3%,?,15µM*,?,?
COc1cc2c(c(OC)c1OC)-c1ccc(O)c(=O)cc1[C@@H](NC(C)=O)CC2,2%,-11%,6.5µM*,-25%,5.2µM*
O=C(c1ccc2c(c1)N(Cc1ccc(F)cc1)C(=O)c1ccccc1S2)N1CCC2(CC1)OCCO2,5%,nt,16µM*,nt,16µM*
COCCNC(=O)c1c(NC(=O)c2ccco2)n(Cc2ccccc2)c2nc3ccccc3nc12,0%,-1%,21µM*,-24%,?
C/C=C1/CN2[C@@H]3C4CO[C@@H]3c3c([nH]c5cc(OC)ccc35)[C@@H]2CC14 (some centres undefined),nt,nt,-1%,nt,-5%
O=c1[nH]c(=S)[nH]c(O)c1N=Nc1cc2c(cc1[N+](=O)[O-])OCO2,-13%,-3%,?,-39%,?
CCCCn1c(=O)c(C(=O)NCc2ccc(Cl)cc2)c(O)c2ccccc21,nt,?,?,-11%[1.91 µM],-87%
COc1ccc(CC2c3cc(OC)c(OC)cc3CCN2C)cc1OC (centres undefined),2%,2%,23µM*!,3%,18µM*!
C=CCN1C(=O)NC(=O)C(Cc2ccc(OC)c(OC)c2)C1=O (centres undefined),-3%,-15%,-24%,4%,-4%
C=CCc1cccc(C=Nc2c[nH]c(=O)[nH]c2=O)c1O,nt,1%,-6%,21%[1.91 µM],18µM*
N#CC(C(=O)C12CC3CC(CC(C3)C1)C2)c1nc2ccccc2[nH]1 (centres undefined),10%,10µM*,?,4µM*,?
SMILES,TDP1 block,Gal4-VP16 FLuc,DT40 TDP1 no CPT,RORgamma inh,DT40 TDP1 CPT
CC(C)(C)C(=O)C1C(=O)c2ccccc2C1=O,14%,?,nt,?,nt
COC(=O)C1=C(c2cccc(OC)c2OC)C[C@@H]2CC[C@H]1N2C(=O)NCCO,nt,nt,2%,nt,5%
O=C(CCc1nc(C2=CCN(Cc3cccc(Cl)c3)CC2)no1)Nc1ccccc1F,5%,nt,12µM*,nt,15µM*
CCN(CC)C(=O)c1ccc(NC(=O)Nc2ccccc2F)cc1,2%,?,9.2µM*,11µM*,4.6µM*
O=C1NCN(c2ccccc2)C12CCN(C(c1cc3ccccc3o1)c1nnnn1-c1ccc3c(c1)OCCO3)CC2 (centres undefined),nt,nt,23µM*,nt,21µM*
O=C1CN=C(c2cccc(Br)c2)c2cc(Br)ccc2N1,nt,-8%,16µM*,-4%,-4%
CC(C)(C)c1ccc(C(=O)Nc2ccc3nc(SCC(=O)N4CCCC4)sc3c2)cc1,2%,nt,4.1µM*,nt,8.2µM*
CC1CC2CCC(O2)C(C)C(=O)OC(C)CC2CCC(O2)C(C)C(=O)OC(C)CC2CCC(O2)C(C)C(=O)OC(C)CC2CCC(O2)C(C)C(=O)O1 (centres undefined),4%,0.5µM*,nt,0.11µM*,nt
CN(C(=O)Oc1cccc2ccccc12)C1C=CCC1 (centres undefined),nt,nt,-64%,nt,-30%
CC(CCc1ccccc1)NC(C)C(O)c1ccc(O)cc1 (centres undefined),-5%,-1%,23µM*!,0%,?
CCOC(=O)C1CCN(C(C)C(=O)c2c(C)[nH]c3cc(C)ccc23)CC1 (centres undefined),2%,-4%,-8%,-14%,3%
O=C1NC(=O)C(=Cc2ccsc2)C(=O)N1,-3%,1%,2%,1%,5%
COC(=O)C1=C(c2ccc(OCc3ccccc3)cc2)C[C@@H]2CC[C@H]1N2C(=O)NCc1ccc(F)cc1,nt,nt,23µM*,nt,15µM*
COc1ccc(/C=N/N=C(/N)N[N+](=O)[O-])c(OC)c1,5%,-9%,?,2%,?
COC(=O)C1=C(c2cccc(C#N)c2)C[C@@H]2CC[C@H]1N2C(=O)NCCc1ccccc1,0%,nt,?,nt,-24%
CCN1C[C@]2(COC)CC[C@H](OC)[C@@]34C5C[C@@H]6[C@@H](OC)C[C@@]7(OCO[C@@]7([C@@H](O)C23)[C@@H]14)C5[C@H]6OC (some centres undefined),5%,nt,0%,nt,0%
CCN(CC)C(=O)Oc1nnc(SC(C)C)n1-c1ccc(Cl)c(Cl)c1,4%,2%,23µM*,18%,?
O=C(c1ccccc1)C1NC1c1ccccc1 (centres undefined),5%,7%,-6%,3%,13%

# Bioassay records as filed in PubChem.
